Test results published in PubChem BioAssay (Tox21).
Inconclusive results are not listed. Activity calls are given as the source filed them. Calls come from the whole dose curve; as a rule, active = well fitted cell-killing curve with a large enough effect in the repeat runs (not every such curve was filed as active); inconclusive = weak or mixed curves, or effect the other way; inactive = no such curve, though single readings can be large or run the other way. Positions of bridges follow the written chain, without caps; N, C: chain ends. Where a SMILES comes first, the peptide text is derived from it. Non-standard residues stand in square brackets, D forms with d. Residues, ends and D or L forms follow the SMILES beside them. hArg = N=C(N)NCCCC[C@H](N)C(=O)O; Mpa = O=C(O)CCS

Experiment: qHTS assay to identify small molecule antagonists of the farnesoid-X-receptor (FXR) signaling pathway - cell viability counter screen (AID 743221); note: nearly all actives have a fitted effect of over 50% in size
Conditions: FXR-bla HEK293T viability, CellTiter-Glo luminescence, 16 h; series mostly up to 62.6 µM; activity change, negative = cytotoxicity: at the top concentration
Source text: National Center for Advancing Translational Sciences [NCATS]
NIH Chemical Genomics Center [NCGC]
U.S. Environmental Protection Agency [EPA]
National Institutes of Environmental Health Sciences [NIEHS]
National Toxicology Program [NTP]
U.S. Food and Drug Administration [FDA]
The farnesoid-X-receptor (FXR), a nuclear hormone receptor, is highly expressed in liver, intestine, kidney and adrenal cortex. Natural ligands of FXR are the bile acids (Cholic acid, Chenodeoxy cholic acid etc). FXR is an important regulator of diverse metabolic pathways, including the bile acid homeostasis, lipid and glucose metabolisms. FXR regulates the expression of target genes by binding either as a monomer or as a heterodimer with the retinoid X receptor (RXR). Numerous studies have reported that FXR exerts protective function during cholestasis, diabetes, liver regeneration, and cancer. To identify compounds that inhibit FXR signaling, GeneBLAzer FXR-UAS-bla HEK 293T cell line (Invitrogen, Carlsbad, CA) containing a beta-lactamase reporter gene under the control of a UAS response element was used to screen the Tox21 10K compound library. The cytotoxicity of the Tox21 compound library against the FXR-bla cell line was tested in parallel by measuring the cell viability using CellTiter-Glo assay in the same wells.
Tox21 Assay Protocol Summary:
FXR-bla cells were dispensed at 5000 cells/5uL/well in 1536-well black wall/clear bottom plates using a Multidrop Combi (Thermo Fisher Scientific, Waltham, MA) dispenser. After the assay plates were incubated at 37 C and 5% CO2 for 5 h, 23 nL of compounds dissolved in DMSO, positive controls or DMSO only was transferred to the assay plate by a Pintool station (Kalypsys, San Diego, CA), followed by addition of 1 uL Chenodeoxycholic acid (50 uM, final concentration in the wells). The assay plates were incubated at 37C for 16 h. After 1 uL of LiveBLAzerTM B/G FRET substrate was added using a Bioraptr Flying Reagent Dispenser (FRD) workstation (Beckman Coulter, Indianapolis, IN), the plates were incubated at room temperature for 2 h, and fluorescence intensity was measured by an Envision plate reader (PerkinElmer, Shelton, CT). For cell viability readout that measures cytotoxicity, 4uL/well of CellTiter-Glo reagent was added into the assay plates using a Bioraptr FRD. After 30 min incubation at room temperature, the luminescence intensity in the plates was measured using a ViewLux plate reader (PerkinElmer).
% is set by controls: 0 for no effect and ±100 for the full control effect.

| Structure (SMILES) | activity change, negative = cytotoxicity |
| --- | --- |
| Cn1nnc2c(C(N)=O)ncn2c1=O | -10.1% (inactive) |
| COC(=O)c1ccccc1C(=O)O | 4.97% (inactive) |
| CC(C)C1OCCN1CCOC(=O)NCCCCCCNC(=O)OCCN1CCOC1C(C)C (stereo not given) | 9.15% (inactive) |
| CCCC(=O)Nc1ccc(OCC(O)CNC(C)C)c(C(C)=O)c1 (stereo not given) | 12.3% (inactive) |
| CC(=O)O[Si](C)(OC(C)=O)OC(C)=O | -2.01% [at 81.1 µM] (inactive) |
| CN(C)CCCCl | 10.2% [at 81.1 µM] (inactive) |
| N[C@@H](CSCCCO)C(=O)O | 0.58% [at 29.1 µM] (inactive) |
| C=CC/C=C/C | -0.197% [at 81.1 µM] (inactive) |
| CN1CCOC(c2ccccc2)c2ccccc2C1 (stereo not given) | -2.19% (inactive) |
| C=C(C)c1cccc(C(C)(C)N=C=O)c1 | -4.47% (inactive) |
| Cc1ccccc1C(N)=O | 6% (inactive) |
| CC(C)(CO)C(O)C(=O)NCCCO (stereo not given) | -2.95% (inactive) |
| CC1=C(C(=O)O)N2C(=O)[C@@H](NC(=O)[C@H](N)c3ccccc3)[C@H]2SC1 | 10.7% (inactive) |
| CCCCCCCCCCCCCCCCCC#N | -0.264% [at 81.1 µM] (inactive) |
| OCC1(CO)COCOC1 | -18.1% (inactive) |
| CCCC(=O)OCCC(C)CCC=C(C)C (stereo not given) | -13.4% (inactive) |
| OC1OCCOC1O (stereo not given) | -3.65% (inactive) |
| CN(C)CCCO[C@@H]1[C@H]2OC(C)(C)O[C@H]2O[C@@H]1C(O)CO (stereo not given in full) | -9.4% (inactive) |
| Cc1ccc(C)c([N+](=O)[O-])c1 | 0.12% (inactive) |
| O=C(NCN1CCOCC1)c1cnccn1 | 8.45% (inactive) |

| Structure (SMILES) | activity change, negative = cytotoxicity |
| --- | --- |
| CC1(C)O[C@H]2CC(=O)OC[C@]23[C@H]2CC[C@@]4(C)[C@H](c5ccoc5)OC(=O)[C@H]5O[C@]54[C@]2(C)C(=O)C[C@@H]13 | 0.933% (inactive) |
| NCC1(Cc2noc(=O)[nH]2)CCCCC1 | -10.6% (inactive) |
| NC(=O)[C@@H]1CSSCCC(=O)N[C@@H](CCCCN=C(N)N)C(=O)NCC(=O)N[C@@H](CC(=O)O)C(=O)N[C@@H](Cc2c[nH]c3ccccc23)C(=O)N2CCC[C@H]2C(=O)N1 ([Mpa][hArg]GDWPC-NH2; disulfide 1-7) | 8.28% (inactive) |
| Cc1c(NC(=O)c2cccnc2)c(=O)n(-c2ccccc2)n1C | 4.88% (inactive) |
| CCOC(=O)CC1(C)OCC(C)O1 (stereo not given) | -6.27% (inactive) |
| CC1c2ccccc2CN1NC(=O)c1ccc(Cl)c(S(N)(=O)=O)c1 (stereo not given) | -4.17% (inactive) |
| C/C=C(\C)C(=O)OCCc1ccccc1 | -3.56% (inactive) |
| CC(Oc1cc(Cl)ccc1Cl)C(=O)O (stereo not given) | 19.3% (inactive) |
| c1ccc2cnccc2c1 | -10.4% (inactive) |
| CCn1cc(C(=O)O)c(=O)c2cnc(N3CCCC3)nc21 | -0.638% [at 13.2 µM] (inactive) |
| CCCCOCCOC(=O)COc1ccc(Cl)cc1Cl | 1.9% (inactive) |
| CCCCCCCCCCCCCCC(=O)NC(CO)CCCCCCCCCCCCCC (stereo not given) | 15.7% [at 81.1 µM] (inactive) |
| CCOCCOCC | -2.13% [at 81.1 µM] (inactive) |
| CC(=O)N[C@@H](CO)C(=O)N[C@@H](CC(=O)O)C(=O)N[C@@H](CCCCN)C(=O)N1CCC[C@H]1C(=O)O (Ac-SDKP-OH) | -6.45% (inactive) |
| Cc1ccc(N)cc1S(=O)(=O)O | -3.54% (inactive) |
| C=CCSSCCC | 12.5% (inactive) |
| O=C(CN1CCNCC1)NC1CCCCC1 | 2.08% (inactive) |
| CCC(=O)Oc1ccc2c(c1)CC[C@@H]1[C@@H]2CC[C@@]2(C)[C@H]1C[C@@H](OC(=O)CC)[C@@H]2OC(=O)CC | 2.15% (inactive) |
| COc1cc(OC)nc(O[C@H](C(=O)O)C(OC)(c2ccccc2)c2ccccc2)n1 | 2.11% (inactive) |
| CC(=O)O[C@H]1C[C@@H]2CC[C@@]1(C)C2(C)C | -0.688% (inactive) |
